# Source: PubChem BioAssay
# The source made the active and inactive calls. Unless noted, the rule behind the calls is not given here.
# What was measured:
# [1] = resazurin metabolic signal in HepG2 cells – cell-based, resazurin fluorescence, 24 h, PK04 Diversity Set, profiling panel (AID 1172); conditions: HepG2 viability, higher = more signal
# [2] = budding yeast growth changes without added modifier – OD600, strain BY4716, 24 h, basal condition, primary screen (AID 1173); conditions: S. cerevisiae BY4716 growth, OD600, 24 h; higher = more signal, called active from +8 up or from −8 down unless noted
# [3] = viability profiling in MM1S myeloma cells – cell-based, resazurin fluorescence, basal, 24 h, PK04 Diversity Set, profiling panel (AID 1174); conditions: higher = more signal, called active from +8 up or from −8 down unless noted;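 note: MM1S multiple myeloma cell line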
# [4] = target: Dihydroorotate dehydrogenase (quinone), mitochondrial (Plasmodium falciparum (isolate 3D7)) (UniProt Q08210); assay: inhibition of P. falciparum DHODH – biochemical, C-terminal His tag, absorbance 600 nm, primary screen (AID 1175); conditions: PfDHODH enzyme, DCIP absorbance 600 nm; higher = more signal, called active from +8 up or from −8 down unless noted;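 note: recombinant parasite enzyme with a five histidine tag at its C terminus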
# [5] = inhibition of PAO1 biofilm formation – strain PAO1, LB-PBS medium, absorbance 600 nm, primary screen (AID 1176); conditions: P. aeruginosa PAO1 growth/biofilm, A600, 12 h; higher = more signal
# [6] = growth modulation of vineyard yeast isolate – strain RM11-1a, OD600, basal, 24 h, primary screen (AID 1177);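 note: cultures grown under basal conditions with no added stressor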; conditions: S. cerevisiae RM11-1a growth, OD600, 24 h; higher = more signal, called active from +8 up or from −8 down unless noted
# [7] = growth of efflux-deficient E. coli DRC39 – strain DRC39, OD650, 24 h, E. coli filamentation inducers, primary screen (AID 1178);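 note: growth measured as culture turbidity by optical density at 650 nm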; conditions: E. coli DRC39 acrAB; higher = more signal, called active from +8 up or from −8 down unless noted
# [8] = growth of efflux-deficient E. coli DRC39 – strain DRC39, OD650, 48 h, E. coli filamentation inducers, primary screen (AID 1179);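 note: screen aims at cell division blockers that make cells filament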; conditions: E. coli DRC39 delta-acrAB growth, higher = more signal, called active from +8 up or from −8 down unless noted
# [9] = viability profiling in RPMI8226 myeloma cells – cell-based, resazurin fluorescence, basal, 24 h, PK04 Diversity Set, profiling panel (AID 1180); conditions: higher = more signal; RPMI8226 viability, resazurin fluorescence, 24 h unless noted;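 note: RPMI8826 multiple myeloma cell line at 5000 cells per well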
# [10] = target: E3 ubiquitin-protein ligase XIAP (Homo sapiens) (UniProt P98170); assay: small molecules binding XIAP protein – biophysical, small-molecule microarray, fluorescence 635 nm, primary screen (AID 1181); conditions: higher = more signal;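 note: score merges 667 nm emission and signal to noise over triplicate slides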
# [11] = system: XIP peptide (Xip251-270) binding; assay: XIP fragment 251-270 binding compounds – biochemical, small-molecule microarray, fluorescence 635/667 nm, 0.1 µg/mL protein, primary screen (AID 1182); conditions: fluorescent protein binding, 635 nm; higher = more signal, called active from +8 up or from −8 down unless noted
# XIP peptide (Xip251-270) = assay: compounds binding XIP fragment 251-270 – biochemical, small-molecule microarray, fluorescence 635/667 nm, 0.5 µg/mL protein, primary screen (AID 1183); conditions: fluorescence 635 nm, higher = more signal
# [12] = blood-stage malaria parasite viability loss – strain 3D7, DAPI fluorescence, 100 nL, primary screen (AID 1184);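 note: parasites grown inside human red blood cells in medium with human serum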; conditions: P. falciparum 3D7 growth, 3 d, higher = more signal
# [13] = target: Homeobox protein Hox-A13 (Mus musculus) (UniProt Q62424); assay: disruptors of Hoxa13 oligonucleotide interaction – biochemical, fluorescence polarization, labeled oligonucleotide, primary screen (AID 1185); conditions: Hoxa13:DNA binding, 15 min; higher = more signal, called active from +8 up or from −8 down unless noted
# [14] = blockers of DNA damage checkpoint Chk1 activation – imaging, HeLa, hydroxyurea, phospho-Chk1 antibody, percent positive cells, primary screen (AID 1186); conditions: hydroxyurea-induced phospho-Chk1 immunofluorescence imaging, higher = more signal
# [15] = blockers of DNA damage checkpoint Chk1 activation – imaging, HeLa, hydroxyurea, phospho-Chk1 nuclear intensity, primary screen (AID 1187); conditions: hydroxyurea-induced phospho-Chk1 immunofluorescence imaging, higher = more signal
# Chain of Dihydroorotate dehydrogenase (quinone), mitochondrial (Plasmodium falciparum (isolate 3D7)) (Q08210 whole entry, looked up): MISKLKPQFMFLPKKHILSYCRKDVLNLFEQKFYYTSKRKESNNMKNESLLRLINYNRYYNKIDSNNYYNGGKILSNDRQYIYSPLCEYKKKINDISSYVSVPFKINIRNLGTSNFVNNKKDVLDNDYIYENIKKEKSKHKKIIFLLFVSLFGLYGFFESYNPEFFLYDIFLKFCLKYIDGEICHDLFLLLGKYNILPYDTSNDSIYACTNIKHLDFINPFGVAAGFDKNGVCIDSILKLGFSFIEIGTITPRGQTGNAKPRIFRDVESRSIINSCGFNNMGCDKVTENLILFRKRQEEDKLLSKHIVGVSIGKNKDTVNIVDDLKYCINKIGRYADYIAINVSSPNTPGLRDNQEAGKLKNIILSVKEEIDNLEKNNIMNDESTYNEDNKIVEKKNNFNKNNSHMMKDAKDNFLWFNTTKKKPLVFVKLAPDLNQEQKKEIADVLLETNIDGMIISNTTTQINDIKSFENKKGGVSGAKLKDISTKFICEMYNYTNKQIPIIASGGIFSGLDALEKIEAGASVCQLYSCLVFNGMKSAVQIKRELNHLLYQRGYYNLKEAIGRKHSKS
# Chain of Homeobox protein Hox-A13 (Mus musculus) (Q62424 whole entry, looked up): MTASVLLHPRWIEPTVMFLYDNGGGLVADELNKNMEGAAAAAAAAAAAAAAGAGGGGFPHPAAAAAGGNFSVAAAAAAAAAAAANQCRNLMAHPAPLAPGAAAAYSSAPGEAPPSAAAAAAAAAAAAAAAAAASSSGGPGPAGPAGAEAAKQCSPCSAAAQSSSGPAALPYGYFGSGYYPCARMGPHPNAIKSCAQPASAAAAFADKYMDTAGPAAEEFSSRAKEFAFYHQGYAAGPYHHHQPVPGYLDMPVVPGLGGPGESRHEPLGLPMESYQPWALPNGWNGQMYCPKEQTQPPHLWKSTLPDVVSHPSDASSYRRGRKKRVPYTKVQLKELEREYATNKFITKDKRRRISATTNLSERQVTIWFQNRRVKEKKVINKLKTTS
# Chain of E3 ubiquitin-protein ligase XIAP (Homo sapiens) (P98170 whole entry, looked up, the tested form may be a part): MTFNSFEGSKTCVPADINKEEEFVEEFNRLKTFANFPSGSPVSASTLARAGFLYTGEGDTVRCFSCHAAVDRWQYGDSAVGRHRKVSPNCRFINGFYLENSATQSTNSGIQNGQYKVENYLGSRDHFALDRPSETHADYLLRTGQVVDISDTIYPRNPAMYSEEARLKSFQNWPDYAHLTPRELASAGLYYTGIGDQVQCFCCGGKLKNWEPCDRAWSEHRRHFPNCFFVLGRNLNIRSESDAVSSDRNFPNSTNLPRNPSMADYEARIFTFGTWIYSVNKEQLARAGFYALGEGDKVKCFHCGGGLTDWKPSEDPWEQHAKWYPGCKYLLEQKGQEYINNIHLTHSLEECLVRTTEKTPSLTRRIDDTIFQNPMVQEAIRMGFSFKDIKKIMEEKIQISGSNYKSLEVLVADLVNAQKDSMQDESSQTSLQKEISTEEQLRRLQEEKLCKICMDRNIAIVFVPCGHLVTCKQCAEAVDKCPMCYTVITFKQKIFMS
SMILES,z-score [1],z-score [2],z-score [3],composite z-score [4],z-score [5],z-score [6],z-score [7],z-score [8],z-score [9],composite z-score [10],composite z-score [11],composite z-score (XIP peptide (Xip251-270)),z-score [12],z-score [13],z-score [14],z-score [15]
c1ccc(-c2cc3c(nc2-c2ccccc2)CCNC3)cc1,0.469,-0.0743 (inactive),0.526 (inactive),1.07 (inactive),-0.0933 (inactive),1.36 (inactive),0.306 (inactive),-0.29 (inactive),0.938,-0.0344,0.236 (inactive),0.0762,-0.295,-0.372 (inactive),–,–
CCOC(=O)[C@H]1CC=C2C(=O)Oc3ccc(Br)cc3[C@@H]21,0.328,-17 (active),-0.595 (inactive),-0.89 (inactive),0.477 (inactive),-14 (active),-0.936 (inactive),-0.568 (inactive),-0.0544,0.355,0.874 (inactive),0.694,-0.5,-6.05 (inactive),0.439 (inactive),0.286 (inactive)
C[C@H]1O[C@H]2C3=C(C(=O)[C@@H]4O[C@@H]4[C@@H]3O)[C@@H]1[C@@H]1[C@@H](C)OC=C3[C@@H](O)[C@H]4O[C@H]4C(=O)[C@]312,-0.85,-0.92 (inactive),-1.92 (inactive),-1.59 (inactive),0.629 (inactive),-0.839 (inactive),0.215 (inactive),-0.115 (inactive),-0.416,-0.136,-0.7 (inactive),0.938,-1.58,-0.276 (inactive),–,–
COC(=O)[C@H]1C(=O)c2ccccc2O[C@@](C(=O)OC)(c2ccccc2)[C@@H]1c1ccccc1,-0.515,-0.54 (inactive),-0.0272 (inactive),0.0983 (inactive),-0.233 (inactive),0.174 (inactive),0.27 (inactive),0.419 (inactive),0.223,0.182,0.107 (inactive),0.191,-1.6,-0.6 (inactive),–,–
CCCc1cc2c(n1Cc1ccco1)C(C)C1CN(C(=O)c3ccccc3)C(C)(C(=O)OC)C21 (stereo not given),-1.24,-0.0767 (inactive),-1.85 (inactive),-0.455 (inactive),1.9 (inactive),0.264 (inactive),-1.25 (inactive),-0.951 (inactive),-1.3,0.471,1.32 (inactive),0.741,0.0125,-4.51 (inactive),0.586 (inactive),0.875 (inactive)
C[C@@H]1OC=C2[C@@H](O)[C@H]3O[C@H]3C(=O)[C@]23[C@H]1[C@H]1C2=C([C@@H](O)[C@H]4O[C@H]4C2=O)[C@@H]3O[C@@H]1C,0.216,0.243 (inactive),0.103 (inactive),-0.0198 (inactive),0.0251 (inactive),-0.541 (inactive),-0.03 (inactive),-0.0416 (inactive),0.864,-0.135,-0.496 (inactive),-0.465,0.487,-0.299 (inactive),–,–
CN1CCC(c2ccc(CO)cc2)=CC1c1cccs1 (stereo not given),-0.792,-1.01 (inactive),-0.694 (inactive),0.083 (inactive),-0.329 (inactive),1.13 (inactive),-0.543 (inactive),-0.447 (inactive),-0.118,0.152,0.219 (inactive),0.171,-1.99,-4.11 (inactive),0.126 (inactive),-0.0255 (inactive)
C=C(CC1(C(C)NP(=O)(c2ccccc2)c2ccccc2)CC1)c1ccccc1 (stereo not given),0.901,-16.1 (active),0.794 (inactive),-0.626 (inactive),1.38 (inactive),-16 (active),-0.628 (inactive),-0.645 (inactive),2,0.525,-0.131 (inactive),0.858,-1.1,-5.49 (inactive),0.137 (inactive),0.321 (inactive)
OCc1ccc(C2=CC(c3cccs3)N(Cc3cccc(OC(F)(F)F)c3)CC2)cc1 (stereo not given),-0.0049,-1.22 (inactive),-0.126 (inactive),-4.15 (inactive),-0.223 (inactive),-0.449 (inactive),0.301 (inactive),-0.544 (inactive),0.341,-0.192,0.209 (inactive),-0.0913,-3.09,-1.91 (inactive),-0.308 (inactive),-0.44 (inactive)
CCCc1cc2c(n1Cc1ccc(C)cc1)C(C)C1CN(C(=O)c3ccccc3)C(C)(C(=O)OC)C21 (stereo not given),-0.492,-0.283 (inactive),-1.04 (inactive),-1.07 (inactive),0.355 (inactive),-0.654 (inactive),0.103 (inactive),0.357 (inactive),-1.11,0.174,0.707 (inactive),0.73,-0.0901,-2.8 (inactive),-0.364 (inactive),0.0089 (inactive)
CN1CCc2nc(CO)c(CO)cc2C1,0.328,1.31 (inactive),0.692 (inactive),0.693 (inactive),-0.188 (inactive),1.18 (inactive),0.0008 (inactive),-0.019 (inactive),1.42,-0.144,-0.102 (inactive),-0.446,-0.221,-0.184 (inactive),–,–
COc1cc2c(cc1O)C(C)N(C)CC2 (stereo not given),-0.454,-0.709 (inactive),0.412 (inactive),-3.68 (inactive),-0.227 (inactive),-0.448 (inactive),0.516 (inactive),-0.385 (inactive),0.566,-0.184,-0.191 (inactive),0.229,-0.563,-0.569 (inactive),-0.0732 (inactive),0.363 (inactive)
COC(=O)[C@H]1[C@H](c2ccccc2)C(=O)[C@]2(O)c3ccccc3O[C@@]12c1ccccc1,-0.514,-2.2 (inactive),-0.417 (inactive),-1.36 (inactive),0.711 (inactive),-1.43 (inactive),0.401 (inactive),-1.04 (inactive),-0.865,0.17,-0.013 (inactive),0.364,0.332,-0.116 (inactive),–,–
COC(=O)C1(C)C=C2C(=C(C)C(=O)C2C)CN1 (stereo not given),-1.13,2.09 (inactive),-2.31 (inactive),-0.809 (inactive),1.53 (inactive),1.17 (inactive),-0.608 (inactive),-1.64 (inactive),-1.24,0.226,-0.309 (inactive),-0.628,-1.06,-3.26 (inactive),0.414 (inactive),0.354 (inactive)
O=P(c1ccccc1)(c1ccccc1)N1CC2(CC2)CC(O)(c2ccccc2)C1 (stereo not given),-0.561,0.12 (inactive),-1.03 (inactive),-0.001 (inactive),0.315 (inactive),0.445 (inactive),-0.32 (inactive),0.158 (inactive),-1.22,0.143,0.115 (inactive),0.725,0.45,-2.7 (inactive),0.37 (inactive),0.613 (inactive)
OCc1ccc(C2=CC(C3CC3)N(Cc3sc4ccccc4c3Cl)CC2)cc1 (stereo not given),-0.0351,-4.2 (inactive),-1.43 (inactive),-1.3 (inactive),-0.411 (inactive),1.76 (inactive),-1.71 (inactive),-1.33 (inactive),-1.37,0.539,1.51 (inactive),0.625,-3.04,3.12 (inactive),-0.6 (inactive),-0.744 (inactive)
CCCc1cc2c(n1CCO)C(C)C1CN(C(=O)c3ccccc3)C(C)(C(=O)OC)C21 (stereo not given),-1.6,0.262 (inactive),-1.68 (inactive),-0.349 (inactive),-0.0703 (inactive),0.168 (inactive),-0.681 (inactive),-0.127 (inactive),-1.85,0.612,0.26 (inactive),0.719,0.119,-4.02 (inactive),1.28 (inactive),1.1 (inactive)
